95 molecules from ChEMBL document CHEMBL3988442, “University of Dundee, Small-Polar-MMV Screening Library” (2021) can be followed below.

The campaign covered roughly 69,000 compounds. About 950 (1.4%) showed an effect of 50% or more. The sample as a whole holds a higher share of strong results than the screen did.

The experiment concerns Mycobacterium tuberculosis. Kind of experiment: Cornell M. t heat shock assay. Note: in the data most compounds retested in dose-response had high values. Also on record: dose or concentration left out as unconfirmed. It counts as functional, organism-based.
`Cc1cnn(CC2CCCN2CC(=O)Nc2cc(C)no2)c1` (stereo not given): the “Percent Effect” value is recorded as 35.93%.
On to `C[C@H]1C(=O)NC[C@H]2CN(CCc3ccccc3)C[C@H]21.O=C(O)C(F)(F)F`, for which the “Percent Effect” value is reported as -3.474%.
The result for `Cc1cccc(C2CCCN2Cc2nc(N)nc(N(C)C)n2)c1C` (stereo not given) reads 47.4%; that for `Cc1ccsc1-c1cccc(-c2ccn(CC3CCNC3)n2)c1` (stereo not given), 84.67%.
On to `O=C(Nc1ccc(F)cc1)C1CCc2ccccc2N1` (stereo not given), for which the “Percent Effect” value is 1.641%.
With `Cc1oc(-c2ccsc2)nc1CNC(C)Cn1cccn1` (stereo not given), the “Percent Effect” value was -16.19%.
Take `CCCN1C[C@H]2CC[C@@H]1CN(Cc1ccc(Cn3cccn3)cc1)C2`: the “Percent Effect” value turned out to be 25.45%.
On to `O=C(O)C(F)(F)F.O=C(O)C(F)(F)F.O=C(O)CN1CCC(F)(F)C2(CCN(c3ccccc3)C2)C1` (stereo not given), for which the “Percent Effect” value is 100.8%.
The result for `Cc1cccnc1N1CC2(CCN(Cc3cnn(C)c3)C2)C1.O=C(O)C(F)(F)F.O=C(O)C(F)(F)F` reads -17.77%.
Turning to `Cl.Cn1ccnc1C1(O)CCN(C(=O)CCc2ccccc2)CC1`, the “Percent Effect” value was found to be 1.719%.
The result for `O=C(c1ccc(-c2cccc3c2CCNC3)o1)N1CCCC1` reads 54.8%; that for `CCCn1nc(C)c(-c2cncn2CCN(C)C2CCCC2)c1C.Cl`, 7.382%.
With `CCOc1cccc(C(=O)Nc2ccn(CC)n2)c1`, the “Percent Effect” value is given as 10.2%.
The result for `CS(=O)(=O)N1CCN(c2cc(N3CCCC3CO)ncn2)CC1` (stereo not given) reads -0.07305%; that for `Cc1ccc2c(c1)C(NCc1nnc3n1CCCCC3)CCCO2` (stereo not given), -13.54%; that for `CC(C)OCc1ncn2c1CN(Cc1ccc(F)cc1)CCC2.O=C(O)C(F)(F)F`, -13.8%.
The result for `O=C(O)C(F)(F)F.O=C([C@@H]1CCO[C@@H]2CCN(CCc3ccccc3)C[C@@H]21)N1CCCC1` reads -24.53%; that for `COc1cccc(CN2CCC3(CCN(C(=O)[C@H]4CCCO4)CC3)C2)c1.O=C(O)C(F)(F)F`, -2.359%; that for `O=C(N1CCCC1)N1CCO[C@H]2[C@@H](Oc3ccccn3)CC[C@@H]21.O=C(O)C(F)(F)F`, 0.1764%.
The result for `CCc1ccc(CN(CCCn2ccnc2)Cc2ccc(C)s2)o1.O=C(O)CC(O)(CC(=O)O)C(=O)O` reads 103.6%; that for `CN1CC2(CCN(CC3CC3)CC2)COc2ccccc2S1(=O)=O.O=C(O)C(F)(F)F`, -26.67%; that for `Cc1noc(NC(=O)c2cccc(Br)c2)n1`, 106.8%.
As for `Cc1sc2nc(CCN)nc(N3CCN(S(C)(=O)=O)CC3)c2c1C`, the “Percent Effect” value is 12.46%.
On to `CCCn1ncc(-c2ccnc(N[C@@H]3C[C@@H]4CC[C@H]3C4)n2)c1C`, for which the “Percent Effect” value is on record as 50.09%.
The result for `CN(Cc1cccc(C(=O)Nc2ccnn2C)c1)CC1(C)COC1` reads -8.064%; that for `c1cnc(-c2nc(CNCCn3cccn3)cs2)nc1`, -0.9429%.
`Cc1ccc(C(=O)N2CCC3(CC2)CC(N2CCOCC2)C3)cc1.O=C(O)C(F)(F)F`: the “Percent Effect” value was 4.537%.
The result for `Cc1ccc2nc(C3CCN(CC4CC4)CC3)nn2c1.O=C(O)C(F)(F)F` reads -35.41%; that for `CC1(C)CN(Cc2c[nH]c(CC3CCCC3)n2)CC[C@]1(C)O`, 10.2%.
Regarding `O=C(O)C(F)(F)F.O=C(O)C(F)(F)F.O=C(c1ccnnc1)N1C[C@@H]2OCCN(CCN3CCCC3)[C@@H]2C1`, the “Percent Effect” value was -5.03%.
The result for `CC(C)c1nc(-c2ccnc(N3CCNCC3)n2)no1.Cl.Cl` reads -7.834%.
The result for `CN(C)C(=O)N1C[C@@H]2CC[C@H](C1)N(C(=O)c1cccc(N(C)C)c1)C2` reads -44.86%; that for `Cc1cccc(CN2C[C@@H]3COC[C@]3(CNC(=O)c3ccccc3)C2)n1.O=C(O)C(F)(F)F.O=C(O)C(F)(F)F`, -15.75%.
The result for `CSc1[nH]nc(NC(=O)c2cccs2)c1C#N` reads 104.2%.
For the molecule `Cc1noc(C)c1CN1C[C@H]2CN(Cc3cccc(F)c3)C[C@H]2C1.O=C(O)C(F)(F)F.O=C(O)C(F)(F)F`, the “Percent Effect” value is on record as 1.076%.
The result for `O=C(NC[C@H]1OC[C@@H]2CCN(Cc3ccco3)C[C@@H]21)c1ccnnc1.O=C(O)C(F)(F)F` reads -10.06%.
Take `O=C(O)C(F)(F)F.O=C(O)C(F)(F)F.O=C1COC2(CCN(Cc3ccncc3)CC2)CN1`: the “Percent Effect” value stood at -17.34%.
The result for `O=C1NCCN1CCNc1cc(-c2ccncc2)nc2ccnn12` reads -39.13%; that for `NC(=O)NC(=O)CCN1CCN(CC2CC2)c2ccccc21`, -11.96%; that for `CN(C)CCOCC1CN(Cc2ccccn2)Cc2nnn(C)c21.O=C(O)C(F)(F)F.O=C(O)C(F)(F)F.O=C(O)C(F)(F)F` (stereo not given), -27.07%.
The result for `O=C(CN1CCCC(Cn2cncn2)C1)Nc1cccnc1` (stereo not given) reads 9.071%; that for `Cc1ccc2nnc(C(=O)NCC3CCCC3)nc2c1`, 103.3%.
For `CCC(=O)N1CCC(c2cncc(Oc3cccnc3)n2)CC1`, the “Percent Effect” value is -19.43%.
Turning to `Cn1ccc(C(=O)Nc2nnc(-c3ccccn3)[nH]2)cc1=O`, the “Percent Effect” value is recorded as 24.76%.
Regarding `Cc1ccnc(N2CCCC(c3noc(C(C)C)n3)C2)n1` (stereo not given), the “Percent Effect” value is recorded as 12.21%.
Take `CN1C[C@H](O)C[C@H]1c1nc(-c2ccc(OC(F)(F)F)cc2)no1`: the “Percent Effect” value is on record as -7.267%.
`Cn1ccc(C(=O)Nc2nccn2Cc2ccccc2Cl)cc1=O`: the “Percent Effect” value turned out to be 54.71%.
Take `Cc1ccc(N2CCC(c3[nH]ncc3Cc3ccccc3)CC2)nn1`: the “Percent Effect” value was 102.6%.
The result for `CNS(=O)(=O)CCNc1cc(C)nc2cc(C)nn12` reads 10.96%; that for `COc1ccsc1C(=O)NCCNc1ccccc1`, -5.187%.
The result for `CCOC(=O)N1CC(=O)N(Cc2cccc(OC)c2OC)CC(O)C1` (stereo not given) reads 45.58%.
With `Cc1cn2c(n1)C(CNCc1ccc(C)s1)CCC2` (stereo not given), the “Percent Effect” value is given as -22.18%.
For the molecule `CC(C)(CO)CNC(=O)c1cc(-c2cc[nH]n2)n2ccccc12.O=C(O)C(F)(F)F`, the “Percent Effect” value is reported as 10.76%.
The result for `CCN(Cc1csc(C)n1)c1cccc(CO)c1` reads -22.94%.
As for `COCCCNC(=O)Cn1c(C)cc(=O)n2nc(-c3cccs3)nc12`, the “Percent Effect” value was 14.25%.
The result for `CCC(=O)Nc1ccc2c(c1)C1(CCOCC1)CN2CCOC.O=C(O)C(F)(F)F` reads 46.17%.
Take `CCOCc1nn(C)c2c1CN(Cc1cccs1)CC2.O=C(O)C(F)(F)F`: the “Percent Effect” value is on record as 29.88%.
The result for `Cc1nocc1C(=O)N1CCOC2(COCCN(C(C)C)C2)C1.O=C(O)C(F)(F)F` (stereo not given) reads 1.76%; that for `c1cc(-c2nc3c(c(NCCc4c[nH]cn4)n2)CCNCC3)ccn1`, -32.96%; that for `O=C(c1cccs1)N1CC[C@H]2C[C@@H](c3nnc(C4CC4)o3)O[C@@H]2C1`, 56.75%.
The result for `CC(C)NC(=O)c1ccc2c(c1)C1(CCN(C(C)C)CC1)C(=O)N2.O=C(O)C(F)(F)F` reads -33.29%; that for `COCC1COCCC12CCN(Cc1nccs1)CC2.O=C(O)C(F)(F)F` (stereo not given), 8.236%; that for `Cc1cc(NCCc2cnccn2)nc(-c2ccccc2O)n1`, 15.98%.
Turning to `Cc1nc2ccccc2nc1CN1CCCCC1Cn1cccn1` (stereo not given), the “Percent Effect” value is 5.148%.
Consider `Cc1cnn(CC2CCCN2Cc2nnc(C3CC3)n2C)c1` (stereo not given), for which the “Percent Effect” value is on record as 10.04%.
The result for `CC(C)NC(=O)[C@H]1C[C@H]2OCC[C@H]2N(Cc2ccc3ccccc3n2)C1.O=C(O)C(F)(F)F.O=C(O)C(F)(F)F` reads -9.211%; that for `O=C(CN1CCCC(c2ccn[nH]2)C1)Nc1nncs1` (stereo not given), 98.23%; that for `Cc1nc(CN2CCC23CCN(Cc2ccco2)CC3)cs1`, 77.77%.
The result for `CC[C@]12CN3C[C@](CC)(CN(C1)C3c1[nH]c(=O)[nH]c(=O)c1C)C2=O` (stereo not given in full) reads 72.7%; that for `O=C(CNc1cccc(S(=O)(=O)C(F)F)c1)NCc1ccco1`, 18.67%; that for `NCC(=O)N1CCC(c2cncc(Oc3cccnc3)n2)CC1`, -6.248%.
The result for `CNC(=O)c1cccc(CNC(C)c2cc(Cl)ccc2OC)c1` (stereo not given) reads -13.72%; that for `Cc1ccc(CN(CCCO)Cc2nc3ccccc3[nH]2)s1`, -17.57%.
Consider `O=C(O)C(F)(F)F.O=C(O)C(F)(F)F.O=C1CC2(CCN(Cc3ccncc3)C2)CN1c1ccc2c(c1)OCO2` (stereo not given), for which the “Percent Effect” value is reported as -29.31%.
The result for `Cc1nnc2n1CCN(Cc1csc(-c3cnn(C)c3)n1)C2` reads -22%; that for `c1ccc(C2CCCN(c3cncc(-n4cccn4)n3)CC2)cc1` (stereo not given), 6.437%.
The result for `Fc1cc(F)cc(CN2CCC(c3cc4ncccc4cn3)CC2)c1` reads 17.06%.
The result for `CN1Cc2cnn(CC3CCCC3)c2C(COCC2CC2)C1.O=C(O)C(F)(F)F.O=C(O)C(F)(F)F` (stereo not given) reads -36.29%; that for `Cc1cc(-n2cncn2)n2ncnc2n1`, 61.29%; that for `Cc1c(NC(=O)c2cccc(Br)c2)c(C(=O)N(C)C)nn1C`, -8.879%.
`C[C@@H]1CN(Cc2c[nH]c(CC3CCCC3)n2)CC[C@]1(C)O`: the “Percent Effect” value came out at -1.066%.
The result for `CCN(CC)C(=O)c1ccc(-c2ccsc2)nc1C` reads 85.72%.
The result for `Cc1noc(CNc2c(N3CCCC3)cccc2N2CCCC2)n1` reads 25.1%.
For the molecule `CC(CCc1ccco1)NC(=O)Nc1cc(C(F)(F)F)c[nH]c1=O` (stereo not given), the “Percent Effect” value is reported as 102.3%.
The result for `Cl.O=C(C1CC1)N1CCOC2(CCNCC2)C1` reads 27.3%.
As for `COc1cc([C@@H]2N[C@H](c3nccs3)Cc3ccsc32)cc(OC)c1OC`, the “Percent Effect” value was -5.187%.
The result for `Fc1cccc(Cl)c1CNCCOc1ccccn1` reads -12.87%.
The result for `CO[C@@H]1CCN(Cc2ccoc2)C[C@@H]1Cc1ccccc1.O=C(O)C(F)(F)F` reads 28.11%.
In the case of `Cc1ccc(C)c(NC(=O)C(C)N2CCCN(c3nccs3)CC2)c1` (stereo not given), the “Percent Effect” value worked out at 26%.
The result for `Cc1cnn(CC2CCCN2Cc2nc3ccccc3c(=O)[nH]2)c1` (stereo not given) reads 89.62%; that for `Cc1oncc1C(=O)NCc1cc(=O)n2c(n1)CN(CC1CC1)CCC2.O=C(O)C(F)(F)F`, -32.57%.
As to `Cc1ccc(-n2cccn2)cc1S(=O)(=O)N1C[C@@H]2CC[C@H](C1)N(C)C2`, the “Percent Effect” value was 23.12%.
On to `CC(C)(C)c1cc(CN2C[C@H]3CC[C@@H]2CN(Cc2cscn2)C3)n[nH]1`, for which the “Percent Effect” value was 92.4%.
The result for `COCCn1cc2c(n1)C(CNCc1cccc(OC)c1)OCC2.O=C(O)C(F)(F)F` (stereo not given) reads -15.92%; that for `Cc1ccc(CN2CCC3(CCCN(Cc4ccc(F)c(F)c4)C3)C2)o1` (stereo not given), 10.97%.
